Results filed as inconclusive are left out. Calls of active or inactive are those of the source. Unless noted, calls follow the shape of the full dose curve.
Legend:
[1] = Nuclear factor erythroid 2-related factor 2/antioxidant responsive element (Nrf2/ARE) small molecule agonists: qHTS cell viability counter screen in human keratinocytes (AID 1919968; active = well fitted curve in the direction sought with a large enough effect in the repeat runs; an effect the other way counts as inactive or inconclusive; also: nearly all actives have a fitted effect of over 55% in size)
Summary of the method: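 In human HaCaT keratinocytes stably expressing an ARE-driven luciferase, compound exposure lasted 23 h at 37 C under 5% CO2. Viable cells are quantified with a protease-based fluorogenic reagent (CellTiter-Fluor) read 1 h after addition.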

[2] = Nuclear factor erythroid 2-related factor 2/antioxidant responsive element (Nrf2/ARE) small molecule agonists: luciferase reporter gene qHTS assay in human keratinocytes (AID 1919969); also: nearly all actives have a fitted effect of over 35% in size
[3] = molecular target: Gonadotropin-releasing hormone receptor (Homo sapiens) (UniProt P30968); test: Human gonadotropin-releasing hormone receptor (GnRHR) small molecule agonists, calcium flux assay in GnRHR-HEK293 cells (AID 1920063); also: nearly all actives have a fitted effect of over 35% in size
Chain of Gonadotropin-releasing hormone receptor (Homo sapiens) (P30968 whole entry, looked up): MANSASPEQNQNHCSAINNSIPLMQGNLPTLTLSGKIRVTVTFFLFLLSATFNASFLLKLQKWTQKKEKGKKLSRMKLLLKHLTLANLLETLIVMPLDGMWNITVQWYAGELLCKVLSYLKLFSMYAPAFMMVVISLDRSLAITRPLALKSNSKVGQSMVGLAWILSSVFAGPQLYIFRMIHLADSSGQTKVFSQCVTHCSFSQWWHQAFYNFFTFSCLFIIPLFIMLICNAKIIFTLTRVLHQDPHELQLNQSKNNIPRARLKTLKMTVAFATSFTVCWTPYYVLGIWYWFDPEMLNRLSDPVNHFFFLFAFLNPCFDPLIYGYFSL
Summary of the method: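 Intracellular calcium rise is the read-out: engineered human GnRHR HEK293 cells, dye-loaded, are exposed to DMSO-dissolved compounds and fluorescence at Ex/Em 480/540 is tracked for 3 min.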

[4] = molecular target: KiSS-1 receptor (Homo sapiens) (UniProt Q969F8); test: Human kisspeptin (KISS1R) small molecule agonists, calcium flux assay in KISS1R-HEK293 cells (AID 1920064; active = well fitted curve in the direction sought with a large enough effect in the repeat runs; an effect the other way counts as inactive or inconclusive)
Chain of KiSS-1 receptor (Homo sapiens) (Q969F8 whole entry, looked up): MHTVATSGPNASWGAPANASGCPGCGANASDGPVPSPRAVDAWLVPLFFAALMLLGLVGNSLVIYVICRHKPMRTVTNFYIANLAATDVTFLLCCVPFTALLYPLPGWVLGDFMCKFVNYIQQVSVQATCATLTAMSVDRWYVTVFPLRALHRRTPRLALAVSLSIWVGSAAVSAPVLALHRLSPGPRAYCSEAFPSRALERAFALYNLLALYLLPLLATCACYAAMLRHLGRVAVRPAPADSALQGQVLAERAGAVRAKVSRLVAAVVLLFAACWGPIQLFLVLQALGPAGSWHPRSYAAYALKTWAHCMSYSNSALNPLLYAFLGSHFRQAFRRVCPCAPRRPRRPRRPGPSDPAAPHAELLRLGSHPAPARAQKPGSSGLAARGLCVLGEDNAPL
Summary of the method: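 Concentration-response testing used 15 concentrations in triplicate on human KISS1R-expressing HEK293 cells. Calcium-dependent fluorescence (Ex/Em 480/540) was followed kinetically for 3 min after compound transfer.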

[5] = G protein-coupled receptor (GPCR) small molecule agonists, calcium flux assay: HEK293 wild type cell line counter screen (AID 1920065)
Summary of the method: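 Fluorescence intensity signals activation. After overnight (18 h) culture and a 1 h calcium dye load at 37 C, compounds are added by pin tool and the plate read at 480/540 nm for 3 min in 1 s steps.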

[6] = p53 small molecule agonists, cell-based qHTS assay with human liver microsomes (AID 1963577)
Summary of the method: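 Compounds act here after metabolic activation: human liver microsomes and NADPH, both at 0.5 mg/mL final, were co-added to p53RE-bla cells. Incubation ran 16 h at 37 C, followed by LiveBLAzer detection.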

[7] = p53 small molecule agonists, cell-based qHTS assay with human liver microsomes: qHTS cell viability counter screen (AID 1963579); also: nearly all actives have a fitted effect of over 45% in size
Summary of the method: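 Cells carrying the p53 response-element beta-lactamase reporter are treated for 16 h at 37 C with test compounds in the presence of human liver microsomes and NADPH (both 0.5 mg/mL final); ATP-based CellTiter-Glo luminescence then reports viability.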

[8] = p53 small molecule agonists, cell-based qHTS assay (AID 1963582; active = well fitted activation curve with a large enough effect in the signal ratio in the repeat runs, not every such curve was filed as active; the % refers to the signal ratio)
Summary of the method: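 After plating, p53RE-bla cells sat 5 h in the incubator; compounds or DMSO vehicle were pinned in; a 16 h incubation at 37 C followed; FRET substrate was added and, 2 h later at RT, fluorescence was measured.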

[9] = molecular target: 5-hydroxytryptamine receptor 2A (Homo sapiens) (UniProt P28223); test: 5-hydroxytryptamine receptor 2A (HTR2A) small molecule antagonists, cell-based qHTS assay (AID 1963586); also: nearly all actives have a fitted effect of over 45% in size
Chain of 5-hydroxytryptamine receptor 2A (Homo sapiens) (P28223 whole entry, looked up): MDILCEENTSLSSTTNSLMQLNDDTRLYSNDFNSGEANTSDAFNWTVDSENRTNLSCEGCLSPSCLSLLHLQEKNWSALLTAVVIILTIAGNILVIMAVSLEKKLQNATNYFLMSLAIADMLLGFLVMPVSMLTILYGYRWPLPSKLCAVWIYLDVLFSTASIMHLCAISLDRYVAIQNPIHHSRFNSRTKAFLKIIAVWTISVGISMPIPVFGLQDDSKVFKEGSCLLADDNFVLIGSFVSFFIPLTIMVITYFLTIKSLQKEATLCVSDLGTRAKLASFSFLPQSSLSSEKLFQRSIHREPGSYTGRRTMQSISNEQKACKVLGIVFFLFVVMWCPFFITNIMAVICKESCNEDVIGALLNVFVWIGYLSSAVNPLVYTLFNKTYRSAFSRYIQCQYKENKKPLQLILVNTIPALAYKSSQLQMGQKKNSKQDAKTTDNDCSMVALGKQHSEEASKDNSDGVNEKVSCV
Summary of the method: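 CHO cells stably expressing human HTR2A were plated for 18 h at 37 C, then loaded with calcium dye for 1 h. Compounds were preincubated 5 min at room temperature before DOI (4 nM solution) was added. Kinetic fluorescence was read for 3 min.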

[10] = molecular target: 5-hydroxytryptamine receptor 2A (Homo sapiens) (UniProt P28223); test: 5-hydroxytryptamine receptor 2A (HTR2A) small molecule agonists, cell-based qHTS assay (AID 1963587); also: nearly all actives have a fitted effect of over 30% in size
Summary of the method: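 HTR2A-CHO cells, plated 18 h at 37 C/5% CO2, dye-loaded 1 h at 37 C; compounds in DMSO added by pin tool (agonist mode). Intracellular calcium flux read as kinetic fluorescence on FDSS over 2 min at 1 s intervals.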

[11] = molecular target: Muscarinic acetylcholine receptor M1 (Homo sapiens) (UniProt P11229); test: Cholinergic receptor muscarinic 1 (CHRM1) small molecule antagonists, cell-based qHTS assay (AID 1963588); also: nearly all actives have a fitted effect of over 40% in size
Chain of Muscarinic acetylcholine receptor M1 (Homo sapiens) (P11229 whole entry, looked up): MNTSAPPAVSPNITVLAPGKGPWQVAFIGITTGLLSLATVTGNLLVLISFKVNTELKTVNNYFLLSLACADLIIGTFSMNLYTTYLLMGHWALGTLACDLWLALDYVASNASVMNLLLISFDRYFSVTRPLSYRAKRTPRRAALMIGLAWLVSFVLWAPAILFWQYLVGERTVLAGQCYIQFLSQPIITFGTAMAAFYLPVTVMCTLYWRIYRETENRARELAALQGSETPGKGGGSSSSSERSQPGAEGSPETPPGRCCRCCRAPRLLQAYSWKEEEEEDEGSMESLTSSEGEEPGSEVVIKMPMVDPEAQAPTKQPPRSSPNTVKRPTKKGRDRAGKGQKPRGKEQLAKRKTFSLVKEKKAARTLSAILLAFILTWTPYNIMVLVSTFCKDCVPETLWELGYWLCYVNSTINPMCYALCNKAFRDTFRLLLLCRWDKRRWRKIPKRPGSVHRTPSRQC
Summary of the method: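 Compounds were tested at 15 concentrations in three independent runs. Dye-loaded CHRM1-CHO cells were exposed 5 min at room temperature before stimulation by acetylcholine added at 50nM. Intracellular calcium was read kinetically on FDSS for 3 min.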

[12] = molecular target: Muscarinic acetylcholine receptor M1 (Homo sapiens) (UniProt P11229); test: Cholinergic receptor muscarinic 1 (CHRM1) small molecule agonists, cell-based qHTS assay (AID 1963589); also: nearly all actives have a fitted effect of over 35% in size; also: potency is read from the fitted curve at half-maximal effect
Summary of the method: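 Fluorescent calcium dye reports M1 activation in stably transfected CHO cells. Compounds, 15 concentrations, added after 1 h dye loading at 37 C; kinetic reading at 1 sec intervals.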

[13] = cAMP Responsive Elements (CRE) small molecule agonists, cell-based qHTS assay (AID 1963590)
Summary of the method: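 Compound exposure lasted 3 h at 37 C/5% CO2 in CRE-bla HEK 293T cells grown in assay medium with 10% dialyzed FBS and 25 mM HEPES. Reporter signal came from LiveBLAzer B/G FRET substrate, 2 h, room temperature.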

[14] = cAMP Responsive Elements (CRE) small molecule antagonists, cell-based qHTS assay (AID 1963591; active = well fitted inhibition curve with a large enough effect in the signal ratio in the repeat runs, not every such curve was filed as active; the % refers to the signal ratio)
Summary of the method: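 Stimulation used NKH477 at a final 0.25 uM for 3 h in compound-treated CRE-bla HEK293T cells, seeded 18 h beforehand. Reporter activity was measured with LiveBLAzer B/G FRET substrate after 2 h at room temperature.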

[15] = molecular target: Beta-2 adrenergic receptor (Homo sapiens) (UniProt P07550); test: Adrenergic beta2 receptor (ADRB2) small molecule antagonists, cell-based qHTS assay (AID 1963592); also: series mostly up to about 92 µM; nearly all actives have a fitted effect of over 50% in size
Chain of Beta-2 adrenergic receptor (Homo sapiens) (P07550 whole entry, looked up): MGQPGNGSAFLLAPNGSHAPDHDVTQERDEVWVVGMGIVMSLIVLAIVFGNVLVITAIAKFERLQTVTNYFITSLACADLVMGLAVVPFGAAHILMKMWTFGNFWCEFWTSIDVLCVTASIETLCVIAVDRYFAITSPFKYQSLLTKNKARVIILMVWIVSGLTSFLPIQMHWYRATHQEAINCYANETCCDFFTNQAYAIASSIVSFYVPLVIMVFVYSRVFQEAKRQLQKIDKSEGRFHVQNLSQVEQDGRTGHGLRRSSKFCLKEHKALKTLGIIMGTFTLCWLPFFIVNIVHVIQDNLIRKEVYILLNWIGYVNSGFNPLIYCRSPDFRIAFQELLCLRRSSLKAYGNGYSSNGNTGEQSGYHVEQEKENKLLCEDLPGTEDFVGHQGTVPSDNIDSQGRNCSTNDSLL
Summary of the method: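 Assay format: CHO-ADRB2 cells, 18-20hr seeding at 37C/5% CO2, then compound plus 1nM isoproterenol agonist mix for 0.5hr RT. Homogeneous time-resolved fluorescence cAMP detection after 1hr, expressed as 665/615 nm ratio.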

[16] = molecular target: D(2) dopamine receptor (Homo sapiens) (UniProt P14416); test: Dopamine D2 receptor (DRD2) small molecule agonists, cell-based qHTS assay (AID 1963594); also: nearly all actives have a fitted effect of over 35% in size
Chain of D(2) dopamine receptor (Homo sapiens) (P14416 whole entry, looked up): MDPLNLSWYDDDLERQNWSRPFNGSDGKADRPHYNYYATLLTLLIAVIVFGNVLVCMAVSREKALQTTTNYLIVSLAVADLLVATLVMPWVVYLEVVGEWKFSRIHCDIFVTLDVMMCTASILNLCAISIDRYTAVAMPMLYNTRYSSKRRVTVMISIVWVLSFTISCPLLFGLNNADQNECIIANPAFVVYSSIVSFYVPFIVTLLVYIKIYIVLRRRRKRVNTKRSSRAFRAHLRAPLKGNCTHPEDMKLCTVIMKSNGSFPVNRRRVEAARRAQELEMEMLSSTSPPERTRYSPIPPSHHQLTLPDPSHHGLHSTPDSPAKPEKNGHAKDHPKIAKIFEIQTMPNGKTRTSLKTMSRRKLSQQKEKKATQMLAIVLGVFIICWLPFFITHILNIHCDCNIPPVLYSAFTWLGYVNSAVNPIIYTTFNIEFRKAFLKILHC
Summary of the method: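 HEK293 cells stably expressing DRD2 were cultured 24 h at 37 C, then given Ro20-1724 (0.1 mM final) and compounds for 10 min at room temperature. NKH477 (200nM) was then added for 30 min. cAMP was read by HTRF.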

[17] = p53 small molecule agonists, cell-based qHTS assay with rat liver microsomes: qHTS cell viability counter screen (AID 1963580); also: nearly all actives have a fitted effect of over 45% in size
Summary of the method: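 Luminescent ATP readout (CellTiter-Glo, 30 min at room temperature) reports viability of p53RE-bla HCT-116 cells after 16 h at 37 C with test compounds under metabolic activation by rat liver microsomes and NADPH at 0.5 mg/mL final each.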

[18] = molecular target: D(2) dopamine receptor (Homo sapiens) (UniProt P14416); test: Dopamine D2 receptor (DRD2) small molecule antagonists, cell-based qHTS assay (AID 1963595; active = well fitted inhibition curve with a large enough effect in the signal ratio in the repeat runs, with a control signal flat; the % refers to the signal ratio)
Summary of the method: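 In this cell-based antagonist screen, compounds act for 10 min at room temperature before a 30 min challenge with 12 nM quinpirole and 200 nM NKH477. cAMP is quantified by HTRF competition in DRD2-HEK293 cells containing 0.1 mM Ro20-1724.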

[19] = p53 small molecule agonists, cell-based qHTS assay: qHTS cell viability counter screen (AID 1963581); also: nearly all actives have a fitted effect of over 45% in size
Summary of the method: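 Luminescence from CellTiter-Glo, reflecting ATP content, serves as the cytotoxicity measure; it is taken after the 2 h reporter substrate step in HCT-116 p53RE-bla cells dosed for 16 h at 37 C.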

[20] = p53 small molecule agonists, cell-based qHTS assay with rat liver microsomes (AID 1963578)
Summary of the method: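 Read-out is beta-lactamase reporter fluorescence (LiveBLAzer, 2 h, room temperature, dark) in p53RE-bla cells treated 16 h at 37 C with compound, rat liver microsomes and NADPH, both 0.5 mg/mL final.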
% is scaled to controls: 0 for no effect and ±100 for the full control effect.

CCCCCCCC(=O)OCC
inactive: Potency [1] | Potency [2] | Potency [3] | outcome [4] | outcome [5] | Potency [6] | Potency [7] | Potency [8] | Potency [9] | Potency [10] | Potency [11] | Potency [12] | Potency [13] | Potency [14] | Potency [15] | Potency [16]

O=C1C=CCCC1
inactive: Potency [1] | Potency [2] | Potency [3] | outcome [4] | outcome [5] | Potency [6] | Potency [7] | Potency [17] | Potency [8] | Potency [9] | Potency [10] | Potency [11] | Potency [12] | Potency [13] | Potency [14] | Potency [15] | Potency [16] | Potency [18]

Nc1c(Cl)cc(Cl)cc1Cl
active: Potency [12] 8.58 µM
inactive: Potency [1] | Potency [2] | Potency [3] | outcome [4] | outcome [5] | Potency [6] | Potency [17] | Potency [19] | Potency [8] | Potency [9] | Potency [10] | Potency [13] | Potency [14] | Potency [15] | Potency [16] | Potency [18]

CCS(=O)(=O)CCn1c([N+](=O)[O-])cnc1C
inactive: Potency [1] | Potency [2] | Potency [3] | outcome [4] | outcome [5] | Potency [6] | Potency [17] | Potency [19] | Potency [8] | Potency [13] | Potency [14] | Potency [15] | Potency [16] | Potency [18]

Nc1c2c(nc3ccccc13)CCCC2O (configuration not stated)
inactive: Potency [1] | Potency [2] | Potency [3] | outcome [4] | outcome [5] | Potency [6] | Potency [7] | Potency [17] | Potency [19] | Potency [8] | Potency [11] | Potency [12] | Potency [13] | Potency [14] | Potency [15] | Potency [16] | Potency [18]

NCCCNCCSP(=O)(O)O
inactive: activity change, negative = cytotoxicity [1] -4.44% [at 8.39 µM] | activity, positive = activation [2] -4.57% [at 8.39 µM] | activity change [3] -1.6% [at 5.22 µM, hits give high values] | activation [4] -1.03% [at 6.97 µM] | activation [5] -0.178% [at 5.23 µM] | activation [6] 9.01% [at 5.99 µM] | activity change, negative = cytotoxicity [7] -1.63% [at 5.99 µM] | activity change, negative = cytotoxicity [17] 7.5% [at 5.99 µM] | activity change, negative = cytotoxicity [19] 5.99% [at 5.99 µM] | activation [8] 1.38% [at 5.99 µM] | activation [13] 0.961% [at 8.39 µM] | activity change, negative = inhibition [14] 10.3% [at 8.39 µM] | activity change, negative = inhibition [15] -7.99% [at 8.39 µM] | activation [16] -13.4% [at 8.39 µM] | activity change, negative = inhibition [18] 5.25% [at 8.38 µM]

CCCCCCCCCCCCCCCCC(=O)O
inactive: Potency [1] | Potency [2] | Potency [3] | outcome [4] | outcome [5] | Potency [20] | Potency [7] | Potency [17] | Potency [19] | Potency [8] | Potency [9] | Potency [10] | Potency [11] | Potency [12] | Potency [13] | Potency [14] | Potency [15] | Potency [16] | Potency [18]

CC(=O)SC[C@@H](Cc1ccccc1)C(=O)NCC(=O)OCc1ccccc1
inactive: Potency [1] | Potency [2] | Potency [3] | outcome [4] | outcome [5] | Potency [20] | Potency [7] | Potency [17] | Potency [19] | Potency [8] | Potency [9] | Potency [10] | Potency [13] | Potency [15] | Potency [16] | Potency [18]
